Measurements: PubChem BioAssay
Activity calls are given as the source filed them. Unless noted, the rule behind the calls is not given here.

Tests used:
[1] = resazurin metabolic signal in HepG2 cells – cell-based, resazurin fluorescence, 24 h, PK04 Diversity Set, profiling panel (AID 1172); conditions: HepG2 viability, higher = more signal
[2] = budding yeast growth changes without added modifier – OD600, strain BY4716, 24 h, basal condition, primary screen (AID 1173); conditions: S. cerevisiae BY4716 growth, OD600, 24 h; higher = more signal, called active from +8 up or from −8 down
[3] = viability profiling in MM1S myeloma cells – cell-based, resazurin fluorescence, basal, 24 h, PK04 Diversity Set, profiling panel (AID 1174); conditions: higher = more signal, called active from +8 up or from −8 down;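 note: MM1S multiple myeloma cell line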
[4] = target: Dihydroorotate dehydrogenase (quinone), mitochondrial (Plasmodium falciparum (isolate 3D7)) (UniProt Q08210); experiment: inhibition of P. falciparum DHODH – biochemical, C-terminal His tag, absorbance 600 nm, primary screen (AID 1175); conditions: PfDHODH enzyme, DCIP absorbance 600 nm; higher = more signal, called active from +8 up or from −8 down;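 note: recombinant parasite enzyme with a five histidine tag at its C terminus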
[5] = inhibition of PAO1 biofilm formation – strain PAO1, LB-PBS medium, absorbance 600 nm, primary screen (AID 1176); conditions: P. aeruginosa PAO1 growth/biofilm, A600, 12 h; higher = more signal
[6] = growth modulation of vineyard yeast isolate – strain RM11-1a, OD600, basal, 24 h, primary screen (AID 1177);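 note: cultures grown under basal conditions with no added stressor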; conditions: S. cerevisiae RM11-1a growth, OD600, 24 h; higher = more signal, called active from +8 up or from −8 down
[7] = growth of efflux-deficient E. coli DRC39 – strain DRC39, OD650, 24 h, E. coli filamentation inducers, primary screen (AID 1178);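 note: growth measured as culture turbidity by optical density at 650 nm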; conditions: E. coli DRC39 acrAB, higher = more signal, called active from +8 up or from −8 down
[8] = growth of efflux-deficient E. coli DRC39 – strain DRC39, OD650, 48 h, E. coli filamentation inducers, primary screen (AID 1179);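 note: screen aims at cell division blockers that make cells filament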; conditions: E. coli DRC39 delta-acrAB growth, higher = more signal, called active from +8 up or from −8 down
[9] = viability profiling in RPMI8226 myeloma cells – cell-based, resazurin fluorescence, basal, 24 h, PK04 Diversity Set, profiling panel (AID 1180); conditions: higher = more signal;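 note: RPMI8826 multiple myeloma cell line at 5000 cells per well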
[10] = target: E3 ubiquitin-protein ligase XIAP (Homo sapiens) (UniProt P98170); experiment: small molecules binding XIAP protein – biophysical, small-molecule microarray, fluorescence 635 nm, primary screen (AID 1181); conditions: higher = more signal;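 note: score merges 667 nm emission and signal to noise over triplicate slides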
[11] = test system: XIP peptide (Xip251-270) binding; experiment: XIP fragment 251-270 binding compounds – biochemical, small-molecule microarray, fluorescence 635/667 nm, 0.1 µg/mL protein, primary screen (AID 1182); conditions: fluorescent protein binding, 635 nm, higher = more signal, called active from +8 up or from −8 down
XIP peptide (Xip251-270) = experiment: compounds binding XIP fragment 251-270 – biochemical, small-molecule microarray, fluorescence 635/667 nm, 0.5 µg/mL protein, primary screen (AID 1183); conditions: fluorescence 635 nm, higher = more signal
[12] = blood-stage malaria parasite viability loss – strain 3D7, DAPI fluorescence, 100 nL, primary screen (AID 1184);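 note: parasites grown inside human red blood cells in medium with human serum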; conditions: P. falciparum 3D7 growth, 3 d, higher = more signal
[13] = target: Homeobox protein Hox-A13 (Mus musculus) (UniProt Q62424); experiment: disruptors of Hoxa13 oligonucleotide interaction – biochemical, fluorescence polarization, labeled oligonucleotide, primary screen (AID 1185); conditions: Hoxa13:DNA binding, 15 min, higher = more signal, called active from +8 up or from −8 down
Homeobox protein Hox-A13 (Mus musculus), sequence (Q62424 whole entry, looked up): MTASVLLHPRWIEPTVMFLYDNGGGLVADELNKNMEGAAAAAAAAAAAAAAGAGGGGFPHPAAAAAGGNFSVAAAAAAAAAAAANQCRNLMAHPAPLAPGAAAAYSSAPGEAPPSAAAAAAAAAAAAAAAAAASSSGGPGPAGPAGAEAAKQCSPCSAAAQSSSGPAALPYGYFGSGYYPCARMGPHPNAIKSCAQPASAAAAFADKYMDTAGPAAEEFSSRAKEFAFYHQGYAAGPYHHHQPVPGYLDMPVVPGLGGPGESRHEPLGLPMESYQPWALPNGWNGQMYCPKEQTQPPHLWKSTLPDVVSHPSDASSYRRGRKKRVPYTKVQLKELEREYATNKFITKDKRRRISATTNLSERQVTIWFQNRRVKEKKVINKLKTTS

E3 ubiquitin-protein ligase XIAP (Homo sapiens), sequence (P98170 whole entry, looked up, the tested form may be a part): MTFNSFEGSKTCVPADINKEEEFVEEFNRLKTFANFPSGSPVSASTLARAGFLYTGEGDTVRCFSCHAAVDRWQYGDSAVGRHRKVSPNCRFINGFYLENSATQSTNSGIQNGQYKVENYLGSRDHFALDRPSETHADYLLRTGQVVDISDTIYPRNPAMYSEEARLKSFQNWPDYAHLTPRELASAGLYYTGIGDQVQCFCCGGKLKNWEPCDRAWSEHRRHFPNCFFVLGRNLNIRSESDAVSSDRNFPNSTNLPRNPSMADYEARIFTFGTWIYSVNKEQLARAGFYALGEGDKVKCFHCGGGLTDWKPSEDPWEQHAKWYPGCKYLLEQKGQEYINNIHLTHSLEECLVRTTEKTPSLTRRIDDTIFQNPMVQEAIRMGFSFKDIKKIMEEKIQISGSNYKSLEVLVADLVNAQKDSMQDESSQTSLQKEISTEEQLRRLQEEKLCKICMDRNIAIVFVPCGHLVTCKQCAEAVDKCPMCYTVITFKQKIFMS
Dihydroorotate dehydrogenase (quinone), mitochondrial (Plasmodium falciparum (isolate 3D7)), sequence (Q08210 whole entry, looked up): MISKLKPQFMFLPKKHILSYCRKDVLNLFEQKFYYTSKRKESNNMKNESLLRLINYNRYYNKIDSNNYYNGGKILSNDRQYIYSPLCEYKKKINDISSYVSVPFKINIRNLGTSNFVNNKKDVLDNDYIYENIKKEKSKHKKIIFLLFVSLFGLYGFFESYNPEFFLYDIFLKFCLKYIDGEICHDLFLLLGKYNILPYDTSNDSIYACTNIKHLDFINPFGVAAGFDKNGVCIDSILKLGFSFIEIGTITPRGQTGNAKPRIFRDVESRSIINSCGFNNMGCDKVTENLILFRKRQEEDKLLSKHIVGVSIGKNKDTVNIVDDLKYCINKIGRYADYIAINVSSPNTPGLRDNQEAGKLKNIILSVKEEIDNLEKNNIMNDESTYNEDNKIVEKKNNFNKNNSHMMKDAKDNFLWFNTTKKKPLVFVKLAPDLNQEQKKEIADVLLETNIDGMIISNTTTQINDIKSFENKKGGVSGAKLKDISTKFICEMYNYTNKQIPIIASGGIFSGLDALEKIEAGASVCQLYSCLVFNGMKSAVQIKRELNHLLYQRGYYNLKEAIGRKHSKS

Compound | z-score [1] | z-score [2] | z-score [3] | composite z-score [4] | z-score [5] | z-score [6] | z-score [7] | z-score [8] | z-score [9] | composite z-score [10] | composite z-score [11] | composite z-score (XIP peptide (Xip251-270)) | z-score [12] | z-score [13]
COC(=O)CC=C[C@@H](C)[C@@H](C=NO[C@@H](C)c1cn([C@H](CO)Cc2ccccc2)nn1)NS(=O)(=O)c1ccc(C)cc1 | -1.21 | -0.913 (inactive) | -0.412 (inactive) | -1.16 (inactive) | -1.54 (inactive) | -2.06 (inactive) | 0.196 (inactive) | 0.364 (inactive) | -0.808 | -0.349 | -0.294 (inactive) | 0.464 | 0.281 | -4.93 (inactive)
C[C@@H](c1ccccc1)N1C(=O)[C@H]2[C@H]3[C@H](O)[C@H](O)CC(=O)[C@H]3CC[C@H]2C1=O | -0.137 | -0.491 (inactive) | 0.162 (inactive) | -0.736 (inactive) | 0.128 (inactive) | -0.218 (inactive) | 0.366 (inactive) | 0.53 (inactive) | 0.033 | 0.0641 | -0.286 (inactive) | 0.251 | 0.676 | 0.0632 (inactive)
CC(C)(C)N1C(=O)[C@H]2[C@H]3[C@H](O)[C@H](O)CC(=O)[C@@H]3CC[C@H]2C1=O | -0.0291 | -0.693 (inactive) | -0.0757 (inactive) | -0.251 (inactive) | 0.27 (inactive) | -0.736 (inactive) | -0.268 (inactive) | -0.653 (inactive) | -0.0415 | -0.177 | -0.138 (inactive) | 0.419 | -0.507 | -0.472 (inactive)
CCOC(=O)[C@H](CC(C)C)NC(=O)CCC1CC(OC(=O)NCc2cccc3ccccc23)CC2(CCCC(COC(=O)NCc3cccc(C(F)(F)F)c3)O2)O1 (some centres undefined) | -0.189 | -0.31 (inactive) | 0.0223 (inactive) | -0.161 (inactive) | 0.687 (inactive) | 0.388 (inactive) | 0.939 (inactive) | 1.08 (inactive) | 0.639 | -0.206 | -0.364 (inactive) | -0.298 | 0.688 | -0.443 (inactive)
COC(=O)[C@@H]1CC[C@H](C)[C@@H](c2ccc(C)cc2)N1C(=O)c1ccc(C=NO[C@H](C)c2cn([C@H](CO)Cc3ccccc3)nn2)cc1 | -1.32 | 0.0789 (inactive) | 0.534 (inactive) | 0.271 (inactive) | -0.598 (inactive) | 0.59 (inactive) | -1.28 (inactive) | -1.03 (inactive) | 0.641 | -0.102 | -0.402 (inactive) | 0.658 | -1.76 | -5.94 (inactive)
CC(CCN1CCc2nc(-c3ccccc3)c(-c3ccccc3)cc2C1)=NOC[C@@H](O)COCc1ccco1 | -1.2 | -2 (inactive) | -1.88 (inactive) | -0.727 (inactive) | -0.0417 (inactive) | 0.358 (inactive) | 0.943 (inactive) | 1.14 (inactive) | -1.31 | 0.239 | 1.58 (inactive) | 0.54 | 0.329 | -5.11 (inactive)
C#CCCCON=C1C[C@@H](O)[C@@H](O)[C@@H]2[C@@H]3C(=O)N(c4ccc(F)cc4F)C(=O)[C@@H]3CC[C@H]12 | 0.63 | -0.98 (inactive) | 0.475 (inactive) | -0.31 (inactive) | 0.577 (inactive) | -1.67 (inactive) | 0.335 (inactive) | 0.537 (inactive) | 0.817 | 0.199 | 1.55 (inactive) | 0.683 | -0.0103 | -0.42 (inactive)
CC(C)CON=C1C[C@@H](O)[C@@H](O)[C@@H]2[C@@H]3C(=O)N(c4cccc(Oc5ccccc5)c4)C(=O)[C@@H]3CC[C@@H]12 | -0.271 | -1.81 (inactive) | -1.5 (inactive) | -1.71 (inactive) | 0.659 (inactive) | -1.86 (inactive) | -0.321 (inactive) | -0.791 (inactive) | -0.0778 | 0.125 | -0.347 (inactive) | 0.536 | 0.299 | -0.0907 (inactive)
Cc1ccc(S(=O)(=O)N[C@@H]2COC(=O)[C@@H](C)COC(=O)CC=C[C@H]2C)cc1 | 0.0896 | 0.426 (inactive) | 0.258 (inactive) | 0.264 (inactive) | -0.413 (inactive) | 1.02 (inactive) | 0.155 (inactive) | -0.73 (inactive) | -0.0722 | 0.214 | -0.21 (inactive) | 0.038 | 0.393 | -0.0483 (inactive)
COC(=O)NCC=Cc1nc(CCCO)co1 | -0.0091 | 0.41 (inactive) | -0.295 (inactive) | -0.706 (inactive) | -0.245 (inactive) | 0.414 (inactive) | 0.107 (inactive) | 0.438 (inactive) | -0.626 | -0.117 | -0.755 (inactive) | 0.432 | 0.316 | -2.8 (inactive)
COC(=O)[C@@H]1CC[C@H](C)[C@@H](c2ccc(C)cc2)N1C(=O)c1ccc(C=NO[C@H](C)c2cn([C@@H]3COC[C@H]3O)nn2)cc1 | -0.324 | -0.225 (inactive) | -0.943 (inactive) | 0.0465 (inactive) | 0.289 (inactive) | 1.17 (inactive) | 0.879 (inactive) | 0.246 (inactive) | -0.798 | 0.199 | 0.604 (inactive) | 0.78 | -0.214 | -6.19 (inactive)
Cc1ccc(S(=O)(=O)N[C@H]2COC(=O)CC=C[C@H](C)[C@@H](NS(=O)(=O)c3ccc(C)cc3)COC(=O)CC=C[C@@H]2C)cc1 | -0.0933 | 1.32 (inactive) | 0.418 (inactive) | -0.069 (inactive) | -0.585 (inactive) | 1.34 (inactive) | 0.455 (inactive) | 0.614 (inactive) | 0.0846 | -0.146 | 0.127 (inactive) | -0.019 | -0.304 | -0.449 (inactive)
CC(C)=NO[C@H](C)c1cn([C@H](CO)Cc2ccccc2)nn1 | 0.0622 | -0.489 (inactive) | -0.11 (inactive) | -0.784 (inactive) | 0.204 (inactive) | -0.493 (inactive) | 0.517 (inactive) | -1.91 (inactive) | 0.672 | -0.0538 | -0.662 (inactive) | 0.0455 | 0.28 | 0.584 (inactive)
O=C(NN=C1C[C@@H](O)[C@@H](O)[C@@H]2[C@@H]3C(=O)N(Cc4ccccc4)C(=O)[C@@H]3CC[C@@H]12)OCc1ccccc1 | 0.348 | -1.17 (inactive) | 0.0873 (inactive) | -1.65 (inactive) | 0.352 (inactive) | -0.139 (inactive) | 0.851 (inactive) | 0.279 (inactive) | 0.131 | -0.0344 | -0.0255 (inactive) | -0.36 | 0.915 | 0.236 (inactive)
C=CC[C@@H]1C=C[C@H](ON=C2[C@H]3CCn4c(=O)n(-c5ccccc5)c(=O)n4[C@H]3[C@H](O)[C@@H]3O[C@H]23)[C@@H](CO)O1 | -0.684 | 0.695 (inactive) | -0.646 (inactive) | 0.329 (inactive) | 0.675 (inactive) | 0.779 (inactive) | 0.207 (inactive) | -0.104 (inactive) | -0.331 | -0.0663 | 0.372 (inactive) | 0.287 | -0.605 | -2.05 (inactive)
COc1ccc(O[C@H]2C=C[C@@H](c3ccccc3)O[C@@H]2CON=CC[C@@H]2C=C[C@H](OC(C)=O)[C@@H](COC(C)=O)O2)cc1 | 0.185 | 2.06 (inactive) | -0.0893 (inactive) | 0.0159 (inactive) | 0.405 (inactive) | 1.34 (inactive) | 0.503 (inactive) | -0.185 (inactive) | -0.604 | 0.0391 | 0.21 (inactive) | -0.104 | -0.483 | -4.06 (inactive)
CO[C@H]1COC(=O)[C@H](C)NC(=O)[C@@H](C)COC(=O)[C@H]2CCCN2C(=O)CC=C[C@H]1C | -0.384 | -0.739 (inactive) | 0.0177 (inactive) | -2.21 (inactive) | -0.655 (inactive) | -0.382 (inactive) | 0.491 (inactive) | 0.206 (inactive) | -0.65 | -0.354 | -0.077 (inactive) | -0.143 | 0.43 | 0.24 (inactive)
CCOC(=O)[C@H](CC(C)C)NC(=O)CCC1CC(OC(=O)NCCc2ccc(F)cc2)CC2(CCCC(COC(=O)NCCOc3ccccc3)O2)O1 (some centres undefined) | -0.972 | 0.0544 (inactive) | 0.2 (inactive) | 0.95 (inactive) | -0.883 (inactive) | 0.446 (inactive) | -0.183 (inactive) | 0.168 (inactive) | 0.161 | -0.214 | 0.679 (inactive) | 0.31 | -2.02 | -6.97 (inactive)
CCCCc1nc2c(c3c1C[C@H](C)OC3)CN(CCOc1ccccc1)CC2 | -0.492 | -3.28 (inactive) | 0.422 (inactive) | -0.845 (inactive) | 1.1 (inactive) | -1.49 (inactive) | 1.18 (inactive) | -0.908 (inactive) | 0.386 | 0.437 | 1.4 (inactive) | 0.566 | 0.964 | -4.81 (inactive)
COC(=O)CC=C[C@@H](C)[C@H](OCc1cccc(-c2ccccc2)c1)C1CCCCC1 | -0.307 | -0.0348 (inactive) | 0.45 (inactive) | -3.69 (inactive) | -0.409 (inactive) | 1.82 (inactive) | -0.933 (inactive) | -0.661 (inactive) | 0.403 | -0.267 | 0.704 (inactive) | 0.881 | -0.257 | -1.35 (inactive)
CC(C)C[C@H](NC(=O)CCC1CC(OC(=O)NCc2cccc3ccccc23)CC2(CCCC(COC(=O)NCc3ccccc3)O2)O1)C(=O)NCC(c1ccccc1)c1ccccc1 (some centres undefined) | 0.1 | -0.245 (inactive) | 0.284 (inactive) | -0.79 (inactive) | 0.851 (inactive) | -0.0457 (inactive) | 0.64 (inactive) | 0.628 (inactive) | 0.731 | -0.242 | -0.284 (inactive) | 0.673 | -1.65 | -6.28 (inactive)
